# From PubChem
# Most compounds without a hit are left out; they make up all but 12% or so of the library.
# JMJD2A Tudor inh = JMJD2A Tudor domain (human) inhibition; O75164; AlphaScreen JMJD2A-Tudor / H3K4me3 peptide binding; Potency, µM (doses to about 114 µM), for inactives: at the highest dose activity change, negative = inhibition, usual class: inhibitors; actives 4.4% (n = 390,000); AID 504339; also: potency is read from the fitted curve at half-maximal effect; % is scaled to controls: 0 for no effect and ±100 for the full control effect; nearly all actives have a fitted effect of over 50% in size
# PI5P4K alpha inh = PI5P4K alpha (human) kinase inhibition; P48426; PI5P4Kalpha enzyme, ADP-Glo luminescence, 60 min; active compounds read low; max response, %; actives 1.2% (n = 330,000); AID 652105; active = max response of -50% or lower; inconclusive = between -30% and -50%; inactive = -30% or higher; also: value at the top dose of about 77 µM; % is scaled to controls: 0 for no effect and ±100 for the full control effect
#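 PI5P4Kalpha ADP-Glo assay; 5 microM ATP final; 60 min RT reaction; HEPES pH 7.4/EGTA/CHAPS, 5% DMSO; controls lacking substrate or enzyme; luminescent end-point.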
# G9a inh = blocks human histone lysine methyltransferase G9a. Potency, µM (series often up to 102 µM), without a hit: at the highest dose activity, negative = inhibition, hits mostly inhibitors. G9a H3K9 monomethylation, AlphaScreen, 2 h. actives 8.8% (n = 350,000); also: potency is read from the fitted curve at half-maximal effect; % is scaled to controls: 0 for no effect and ±100 for the full control effect; nearly all actives have a fitted effect of over 75% in size
#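 AlphaScreen read-out: biotin-H3K9 peptide (500 nM) methylation by 20 nM enzyme with 20 uM SAM, 2 h at room temperature after 15 min compound preincubation; anti-monomethyl H3K9 antibody plus donor/acceptor beads, 10 min dark.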
# PLK1 PBD inh = inhibitors of human PLK1 polo-box domain binding. actives 2.8% (n = 360,000). P53350. Potency, µM, for the others: max response, negative = inhibition, most hits filed as inhibitors. Plk1 PBD binding of FITC phosphopeptide, fluorescence polarization; also: potency is read from the fitted curve at half-maximal effect; series mostly up to about 57 µM; % is scaled to controls: 0 for no effect and ±100 for the full control effect; nearly all actives have a fitted effect of over 65% in size
# Target sequence (P53350 whole entry, looked up, the tested form may be a part): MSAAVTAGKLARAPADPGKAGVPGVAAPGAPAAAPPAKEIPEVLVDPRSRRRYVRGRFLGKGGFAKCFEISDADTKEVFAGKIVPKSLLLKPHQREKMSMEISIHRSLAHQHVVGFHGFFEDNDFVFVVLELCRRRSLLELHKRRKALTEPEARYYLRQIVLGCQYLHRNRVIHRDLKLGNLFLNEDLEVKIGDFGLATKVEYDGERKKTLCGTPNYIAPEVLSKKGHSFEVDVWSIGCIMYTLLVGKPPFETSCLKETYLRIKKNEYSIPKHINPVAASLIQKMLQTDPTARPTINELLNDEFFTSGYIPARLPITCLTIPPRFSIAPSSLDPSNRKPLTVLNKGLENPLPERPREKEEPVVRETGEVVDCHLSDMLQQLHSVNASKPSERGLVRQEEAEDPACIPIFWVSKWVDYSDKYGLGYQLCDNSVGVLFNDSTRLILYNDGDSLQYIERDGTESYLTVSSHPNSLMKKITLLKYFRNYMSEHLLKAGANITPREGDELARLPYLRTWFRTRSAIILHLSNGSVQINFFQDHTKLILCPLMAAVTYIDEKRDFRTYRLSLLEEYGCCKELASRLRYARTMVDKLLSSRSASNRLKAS
# HP1b chromo inh = blocks HP1-beta chromodomain binding to methylated histone tails; AlphaScreen HP1-beta / biotin-H3K9me3 peptide binding; AID 540317; P83916; Potency, µM (titrated, usually from 114 µM), without a hit: at the top dose activity change, negative = inhibition, most hits filed as inhibitors; actives 0.56% (n = 390,000); also: potency is read from the fitted curve at half-maximal effect; nearly all actives have a fitted effect of over 70% in size
#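 Compound inhibition of the preformed complex between 50 nM HP1-beta and 50 nM biotinylated H3K9me3 peptide was read by AlphaScreen. Buffer was PBS pH 7.4 with 0.01% Tween-20. Incubations ran 30 min at room temperature, with 10 ug/mL donor/acceptor beads.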
# BAZ2B inh = inhibitors of human BAZ2B bromodomain. Q9UIF8. AlphaScreen BAZ2B-H3K14Ac peptide displacement. Potency, µM (highest dose often 114 µM), without a hit: at the highest dose activity change, negative = inhibition, hits mostly inhibitors. actives 4.4% (n = 360,000). AID 504333; also: potency is read from the fitted curve at half-maximal effect; % is scaled to controls: 0 for no effect and ±100 for the full control effect; nearly all actives have a fitted effect of over 60% in size
#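 In this displacement format the biotinylated H3(5-23) peptide acetylated at Lys14 serves as ligand at 50 nM, with BAZ2B at 50 nM in PBS pH 7.4 containing 0.01% Tween-20. Donor and acceptor beads are 10 ug/mL final.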
# Active calls of the source: *; ? = inconclusive; / = no result given; ! = not active in a repeat; [ ] = another dose, or the depositor's remark. Unless noted, calls follow the shape of the dose curve; as a rule, active = well fitted curve in the direction sought with a large enough effect; inconclusive = small, poorly fitted or top-dose-only effect, or another doubt; inactive = no such curve, though single readings can be large; an effect the other way counts as inactive or inconclusive.
SMILES,JMJD2A Tudor inh,PI5P4K alpha inh,G9a inh,PLK1 PBD inh,HP1b chromo inh,BAZ2B inh
CC(C)(C)Cc1nnc(NS(=O)(=O)c2ccc([N+](=O)[O-])cc2)s1,-6%,0,-12%,-15%,18%,?
Oc1ccc(C2CNCCc3c2cc(O)c(O)c3Cl)cc1 (configuration not stated),35µM*!,5,5.3µM*!,-19%,16%,10%
CCN(c1ccc(Cl)cc1)S(=O)(=O)c1nnc(NC(=O)C2CCCCC2)s1,-3%,/,27%[59 µM],/,70%,1%
CCN(Cc1ccccc1)C(=O)CCc1nc(-c2ccc(C)cc2)no1,20%,-6,140%,-7%,80%,43%
C/C(=N\Nc1nc2c(s1)CCCC2)c1ccc(Cl)cc1,?,2,?,?,-23%,45µM*
C/C(=N\Nc1ccccc1Cl)c1ccc(-n2ccnc2)cc1,56µM*,5,10µM*,-4%,?,50µM*
CCCSc1ncc(Cl)c(C(=O)NCc2ccc(OC)cc2)n1,15%,/,8%[59 µM],/,50%,8%
O=C(c1cc2ccccc2o1)N1CCN(c2ncccn2)CC1,-11%,-6,/,-1%,29%,/
COc1ccc(C(=O)c2cn(Cc3cccc(C)c3)c3cc4c(cc3c2=O)OCCO4)cc1OC,-18%,/,-28%[59 µM],/,26%,-28%
O=C(c1ccco1)N1CCC2(CC1)CCN(c1ccc(-c3ccccc3)cc1)CC2,/,/,-5%[12.7 µM],/,/,/
CC[C@H](C)[C@H]1O[C@]2(CC[C@@H]1C)C[C@@H]1C[C@@H](C/C=C(\C)[C@H](O[C@@H]3C[C@H](OC)[C@H](O[C@@H]4C[C@H](OC)[C@@H](O)[C@H](C)O4)[C@H](C)O3)[C@@H](C)/C=C/C=C3\CO[C@@H]4[C@H](O)C(C)=C[C@@H](C(=O)O1)[C@]34O)O2,/,/,5%[59 µM],/,/,/
CN1C(=O)/C(=C2\SC(N)=NC2=O)c2ccccc21,?,-28,?,-7%,-6%,-30%
CCN(C(=S)Nc1cccnc1)c1cccc2ccccc12,-27%,0,?,27µM*,-11%,?
COc1cccc(C2CNC3(CCCC(C)C3)c3[nH]c4ccccc4c32)c1OC (configuration not stated),?,6,?,-21%,5%,45µM*
Cc1ccc([C@H]2C(C(=O)O)=CC[C@@H](c3ccc(Cl)c(Cl)c3)N2S(=O)(=O)c2ccc(C)cc2)cc1,-21%,-4,/,30µM*,67%,/
CC1(C(=O)NCc2ccc(Cl)cc2)CCN1C(=O)Cc1cccs1 (configuration not stated),/,-9,/,-15%,/,/
Oc1ccccc1-c1nc(NCc2ccco2)c2ccccc2n1,-20%,8,5%[12.7 µM],-2%,13%,-12%
O=C1/C(=C\c2ccco2)SC(=S)N1c1ccc(O)cc1,?,-11,40µM*,-9%,-31%,35µM*
Cc1cccc(-n2cc(CN(C)Cc3nccn3C)c(-c3cccc(F)c3)n2)c1,40µM*,10,16µM*,-12%,?,?
O=C(COC(=O)c1ccccc1Oc1ccccc1)NCc1ccco1,56µM*,?,45µM*,?,?,28µM*
Cc1sc2nc(SCC(=O)N(C)c3ccccc3)n(C)c(=O)c2c1C,-18%,9,/,-14%,23%,-17%
CCN1CCN(CCCN(Cc2ccco2)C(=S)Nc2ccc(Cl)cc2)CC1,-23%,-1,?,-8%,-12%,-9%
CCOCCCNC(=O)c1ccc2c(c1)ncn2-c1ccccc1OC,-4%,3,1%,-18%,35%,-1%
Cc1ccc(C(=O)Nc2ccc(C(=O)N3CCCCC3)cc2)o1,-5%,-18,-21%,-18%,16%,-6%
COc1ccccc1N1CCN(C(=O)CN(c2ccccc2OC)S(=O)(=O)c2ccccc2)CC1,-35%,-6,-29%[59 µM],-8%,-3%,-37%
Fc1ccc(OCCOCCN2CCCC2)cc1,6.3µM*,4,/,-11%,?,/
CC(C)(C)c1ccc(-c2csc(NC(=O)CN3C(=O)NC4(CCCCC4)C3=O)n2)cc1,-6%,-3,39%[12.7 µM],3%,22%,-5%
COc1ccc(CNC(=O)Cn2ncn3c(cc4ccccc43)c2=O)cc1,-13%,9,/,-1%,37%,9%
